# Measurements taken from PubChem BioAssay (NCI).
# Compounds without any hit were thinned out: in the full panel of roughly 79,000, 15% have a hit. Values without a mark were called inactive. Calls of active or inactive are those of the source. No stated cut-off is given here; in the data, active means growth inhibition above about 70%; inactive means the rest.
# Tests used:
# [1] = NCI Yeast Anticancer Drug Screen. Data for the rad50 strain (AID 155);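 further: 0% = growth of vehicle-only cultures of the same strain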; details: S. cerevisiae rad50 strain growth inhibition; at 50.0 µM; active compounds read high
# Outline: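 Vehicle-treated cultures provide the reference for the growth inhibition reported for compound-exposed, repair-deficient yeast.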
# [2] = NCI Yeast Anticancer Drug Screen. Data for the mec2-1 strain (AID 157); details: S. cerevisiae mec2-1 strain, at 50.0 µM, active compounds read high
# Outline: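 Test agents were screened against the mec2-1 yeast strain, with defined DNA repair or cell cycle alteration. Growth was scored as inhibition against vehicle-only controls.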
# [3] = NCI Yeast Anticancer Drug Screen. Data for the sgs1 mgt1 strain (AID 161);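 further: 0% = growth of cultures given vehicle only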; details: S. cerevisiae sgs1 mgt1 strain, at 50.0 µM, active compounds read high
# Outline: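 Mutant yeast exposed to compound; growth scored against vehicle-only wells.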
# [4] = NCI Yeast Anticancer Drug Screen. Data for the cln2 rad14 strain (AID 165);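 further: 0% = growth equal to vehicle treated cultures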; details: S. cerevisiae cln2 rad14 strain, at 50.0 µM, active compounds read high
# Outline: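 Growth of compound-exposed yeast (cln2 rad14 genotype) measured and expressed as inhibition relative to vehicle.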
# [5] = NCI Yeast Anticancer Drug Screen. Data for the bub3 strain (AID 167); details: S. cerevisiae bub3 mutant strain, at 50.0 µM, active compounds read high
# Outline: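 Mutant yeast screening strain plus compound; vehicle-treated cultures serve as the 0% inhibition reference.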
# [6] = NCI Yeast Anticancer Drug Screen. Data for the mlh1 rad18 strain (AID 175); details: S. cerevisiae mlh1 rad18 strain growth inhibition; at 50.0 µM; active compounds read high
# Outline: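 In this whole-cell yeast screen, a strain with altered DNA damage repair is challenged with compound, and its growth is measured against matched vehicle-treated controls.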
Structure (SMILES),growth inhibition [1] [%],growth inhibition [2] [%],growth inhibition [3],growth inhibition [4] [%],growth inhibition [5] [%],growth inhibition [6]
O=C1NC2C1C1c3ccccc3C2C12CC2 (stereo not given),-11.1,-7.95,-13.6%,-11.8,13.1,-1.85%
O=C(CC(=O)n1nc(-c2ccccc2)c(N=Nc2ccccc2Cl)c1-c1ccccc1)Nc1ccc(Cl)cc1,-9.5,8.45,-3.95%,13.9,-18.7,-8.65%
CSc1nc(=O)n(CCC#N)nc1SC,32.6,21.9,34.9%,-7.65,4.25,12.2%
CCOC(=O)C1=NNCC1c1cccc(Cl)c1 (stereo not given),12.5,-7.5,-3.7%,-37.9,-13.2,-6.5%
O=C(Nc1cccc(C(=O)NCCCO)c1)/C(=C/c1ccccc1)NC(=O)c1ccccc1,0,-1.85,1.45%,9.35,-2.4,4.35%
Cc1cc2[nH]c(=O)n(C3OC(CO)C(O)C3O)c2cc1C (stereo not given),-15.2,19.1,2.4%,-33.2,-7.6,-4.4%
CC1CCCCN1Cc1ccccc1COC(=O)c1cccc(Br)c1 (stereo not given),32.5,-1.65,43.3%,-16.9,16.1,2.4%
O=C(Nc1ccc(Br)cn1)c1sc2ccccc2c1Cl,8.2,-9.7,26.6%,19.4,16.4,14.2%
CC(=O)CC(=O)CCCCCCCCCCCC(=O)CC(C)=O,-5.15,-15.4,-5.45%,-0.1,13.5,10.4%
C=C1CC(C)(Cn2cnc3c(=O)[nH]cnc32)OC1=O (stereo not given),18.1,22.7,12.9%,8,16.6,21.6%
COc1ccccc1Nc1nc(N)nc(N)c1N,0.85,-3.65,5%,-3.75,-4.9,11.2%
Cc1c(C(=O)O)n2cnnc2c2ccccc12,22.8,4,-38.1%,11.9,-15.8,1.5%
CC1(C)COC(c2ccc(CC(Cc3ccc(C4(C(C)(C)C)OCC(C)(C)CO4)cc3)C(=O)O)cc2)(C(C)(C)C)OC1,-7.25,-19.8,3.1%,5.15,3.8,5.35%
O=C1CCC(=O)N1C(c1ccccc1)(c1ccccc1)N1C(=O)CCC1=O,-20.9,12.2,-2%,29.1,8.25,-6.85%
Cc1ccc(CC(=O)N(C)C)c([N+](=O)[O-])c1,-9.5,-7.15,-1%,0.95,-8.45,-25.1%
N#CCC(=O)O,-0.2,6.5,-4.3%,2.05,-3.2,-9%
COC(=O)/C=C1\C(=O)N(C(C)=O)c2ccccc21,12.3,16.1,72.2% (active),40.1,50.6,76.4% (active)
COC(=O)c1ccc(C(=O)OC)c2nc3ccccc3nc12,13.1,9.35,8.45%,8.9,15.1,7.6%
O=C1N(c2cccc(F)c2)C(=O)N1c1cccc(F)c1,27.4,3.3,-9.1%,13.2,-1.1,5.5%
CN1C(=O)CCSC1=S,3.55,-12.1,-4.7%,-18.6,14.4,-2.05%
